The whole screen tested about 5,500 compounds, of which about 2,000 (36%) were called active. Another 18% or so got no clear call; they are omitted. Rule as the data show it: active = normalized growth mostly below about 0.91 (no sharp cut-off); inconclusive = no clear call, values can overlap the other calls; inactive = mostly above about 0.92. The list shows a part of the results.
Assay: chemical genetic growth profiling, strain panel (AID 1159580);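 also: tested at 20 µM; growth read once vehicle control cultures reached saturation at 30 °C; 1 = growth at the plate median or of vehicle wells; lower values mean less growth of the strain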
Settings: growth OD

Measured: normalized growth

CCOC(=O)c1c(C)cc(OC)cc1O
active: S. cerevisiae deletion strains, locus YKR001C, strain vps1, stronger effect = lower value 0.842 | S. cerevisiae deletion strains, locus YLR113W, strain HOG1, stronger effect = lower value 0.835 | S. cerevisiae deletion strains, locus YLR262C, strain YPT6 (second series), stronger effect = lower value 0.731 | S. cerevisiae deletion strains, locus YLR320W, strain mms22, stronger effect = lower value 0.859 | S. cerevisiae deletion strains, locus YNL071W, strain lat1, stronger effect = lower value 0.795 | S. cerevisiae deletion strains, locus YNL307C, strain MCK1, stronger effect = lower value 0.734 | S. cerevisiae deletion strains, locus YOR184W, strain ser1, stronger effect = lower value 0.808 | S. cerevisiae deletion strains, locus YOR270C, strain vph1, stronger effect = lower value 0.727
inactive: S. cerevisiae deletion strains, locus YJR075W, strain HOC1, stronger effect = lower value 0.936 | S. cerevisiae deletion strains, locus YKL009W, strain mrt4, stronger effect = lower value 0.939 | S. cerevisiae deletion strains, locus YKL068W, stronger effect = lower value 0.956 | S. cerevisiae deletion strains, locus YKL085W, strain MDH1 (second series), stronger effect = lower value 0.946 | S. cerevisiae deletion strains, locus YKL085W, strain MDH1, stronger effect = lower value 0.946 | S. cerevisiae deletion strains, locus YKL160W, strain elf1, stronger effect = lower value 0.976 | S. cerevisiae deletion strains, locus YKL190W, strain CNB1, stronger effect = lower value 0.996 | S. cerevisiae deletion strains, locus YKR026C, strain gcn3, stronger effect = lower value 0.951 | S. cerevisiae deletion strains, locus YKR091W, strain srl3, stronger effect = lower value 0.971 | S. cerevisiae deletion strains, locus YLL001W, strain dnm1, stronger effect = lower value 0.962 | S. cerevisiae deletion strains, locus YLL026W, stronger effect = lower value 0.965 | S. cerevisiae deletion strains, locus YLL041C, strain sdh2, stronger effect = lower value 0.96 | S. cerevisiae deletion strains, locus YLR027C, strain aat2, stronger effect = lower value 0.963 | S. cerevisiae deletion strains, locus YLR039C, strain RIC1, stronger effect = lower value 0.872 | S. cerevisiae deletion strains, locus YLR058C, strain SHM2, stronger effect = lower value 0.993 | S. cerevisiae deletion strains, locus YLR102C, strain apc9, stronger effect = lower value 0.946 | S. cerevisiae deletion strains, locus YLR221C, strain rsa3, stronger effect = lower value 0.949 | S. cerevisiae deletion strains, locus YLR258W, strain gsy2, stronger effect = lower value 0.964 | S. cerevisiae deletion strains, locus YLR262C, strain YPT6, stronger effect = lower value 0.928 | S. cerevisiae deletion strains, locus YLR268W, strain sec22, stronger effect = lower value 0.958 | S. cerevisiae deletion strains, locus YLR330W, strain CHS5, stronger effect = lower value 1.01 | S. cerevisiae deletion strains, locus YLR342W, strain FKS1 (second series), stronger effect = lower value 0.971 | S. cerevisiae deletion strains, locus YLR342W, strain FKS1, stronger effect = lower value 0.984 | S. cerevisiae deletion strains, locus YLR357W, strain rsc2, stronger effect = lower value 0.969 | S. cerevisiae deletion strains, locus YLR370C, strain arc18, stronger effect = lower value 0.981 | S. cerevisiae deletion strains, locus YLR371W, strain rom2, stronger effect = lower value 0.962 | S. cerevisiae deletion strains, locus YLR384C, strain iki3, stronger effect = lower value 0.972 | S. cerevisiae deletion strains, locus YLR418C, strain cdc73, stronger effect = lower value 0.891 | S. cerevisiae deletion strains, locus YML016C, strain PPZ1, stronger effect = lower value 0.988 | S. cerevisiae deletion strains, locus YML032C, strain rad52, stronger effect = lower value 0.91 | S. cerevisiae deletion strains, locus YML120C, strain ndi1, stronger effect = lower value 0.972 | S. cerevisiae deletion strains, locus YML124C, strain tub3, stronger effect = lower value 0.947 | S. cerevisiae deletion strains, locus YMR058W, strain fet3, stronger effect = lower value 0.968 | S. cerevisiae deletion strains, locus YMR078C, strain ctf18, stronger effect = lower value 0.926 | S. cerevisiae deletion strains, locus YMR125W, strain sto1, stronger effect = lower value 1 | S. cerevisiae deletion strains, locus YMR129W, stronger effect = lower value 0.977 | S. cerevisiae deletion strains, locus YMR205C, strain PFK2, stronger effect = lower value 0.887 | S. cerevisiae deletion strains, locus YMR223W, strain ubp8, stronger effect = lower value 0.924 | S. cerevisiae deletion strains, locus YMR231W, strain pep5, stronger effect = lower value 0.985 | S. cerevisiae deletion strains, locus YMR263W, strain SAP30, stronger effect = lower value 0.985 | S. cerevisiae deletion strains, locus YMR307W, strain GAS1, stronger effect = lower value 0.996 | S. cerevisiae deletion strains, locus YNL067W, strain RPL9B, stronger effect = lower value 0.99 | S. cerevisiae deletion strains, locus YNL128W, strain TEP1, stronger effect = lower value 1.01 | S. cerevisiae deletion strains, locus YNL153C, strain GIM3, stronger effect = lower value 0.989 | S. cerevisiae deletion strains, locus YNL183C, strain NPR1, stronger effect = lower value 0.872 | S. cerevisiae deletion strains, locus YNL209W, strain ssb2, stronger effect = lower value 0.992 | S. cerevisiae deletion strains, locus YNL233W, strain BNI4, stronger effect = lower value 0.98 | S. cerevisiae deletion strains, locus YNL248C, strain rpa49, stronger effect = lower value 0.936 | S. cerevisiae deletion strains, locus YNL250W, strain rad50, stronger effect = lower value 0.963 | S. cerevisiae deletion strains, locus YNL271C, strain bni1, stronger effect = lower value 0.949 | S. cerevisiae deletion strains, locus YNL298W, strain CLA4, stronger effect = lower value 0.965 | S. cerevisiae deletion strains, locus YNL322C, strain KRE1 (second series), stronger effect = lower value 0.952 | S. cerevisiae deletion strains, locus YNL322C, strain KRE1, stronger effect = lower value 0.989 | S. cerevisiae deletion strains, locus YNR049C, strain mso1, stronger effect = lower value 0.967 | S. cerevisiae deletion strains, locus YNR052C, strain pop2, stronger effect = lower value 0.976 | S. cerevisiae deletion strains, locus YOL006C, strain TOP1, stronger effect = lower value 0.77 | S. cerevisiae deletion strains, locus YOL012C, strain htz1 0.775 | S. cerevisiae deletion strains, locus YOL147C, strain pex11, stronger effect = lower value 0.947 | S. cerevisiae deletion strains, locus YOR001W, strain rrp6, stronger effect = lower value 0.974 | S. cerevisiae deletion strains, locus YOR061W, strain CKA2, stronger effect = lower value 1 | S. cerevisiae deletion strains, locus YOR069W, strain VPS5, stronger effect = lower value 0.989 | S. cerevisiae deletion strains, locus YOR070C, strain gyp1, stronger effect = lower value 0.963 | S. cerevisiae deletion strains, locus YOR080W, strain dia2, stronger effect = lower value 0.997 | S. cerevisiae deletion strains, locus YOR083W, strain WHI5, stronger effect = lower value 0.955 | S. cerevisiae deletion strains, locus YOR106W, strain vam3, stronger effect = lower value 0.936 | S. cerevisiae deletion strains, locus YOR136W, strain idh2, stronger effect = lower value 0.955 | S. cerevisiae deletion strains, locus YOR144C, strain elg1, stronger effect = lower value 0.957 | S. cerevisiae deletion strains, locus YOR231W, strain MKK1, stronger effect = lower value 0.924 | S. cerevisiae deletion strains, locus YOR265W, strain rbl2, stronger effect = lower value 0.962 | S. cerevisiae deletion strains, locus YOR290C, strain snf2, stronger effect = lower value 0.929 | S. cerevisiae deletion strains, locus YOR316C, strain cot1, stronger effect = lower value 0.964 | S. cerevisiae deletion strains, locus YPL051W, strain arl3, stronger effect = lower value 0.96 | S. cerevisiae deletion strains, locus YPL055C, strain LGE1, stronger effect = lower value 0.972 | S. cerevisiae deletion strains, locus YPL078C, strain atp4, stronger effect = lower value 0.932 | S. cerevisiae deletion strains, locus YPL106C, strain sse1, stronger effect = lower value 1.02 | S. cerevisiae deletion strains, locus YPL240C, strain hsp82, stronger effect = lower value 0.987 | S. cerevisiae deletion strains, locus YPL241C, strain CIN2, stronger effect = lower value 0.991 | S. cerevisiae deletion strains, locus YPL256C, strain CLN2, stronger effect = lower value 0.866 | S. cerevisiae deletion strains, locus YPR119W, strain clb2, stronger effect = lower value 0.933 | S. cerevisiae deletion strains, locus YPR141C, strain kar3, stronger effect = lower value 0.946 | S. cerevisiae deletion strains, locus YPR163C, strain tif3, stronger effect = lower value 0.957 | S. cerevisiae deletion strains, locus YPR167C, strain met16, stronger effect = lower value 0.96 | S. cerevisiae deletion strains, strain wtn01, stronger effect = lower value 0.928 | S. cerevisiae strains, strain wild type, stronger effect = lower value 0.978
